Data as given in the supplement of paper PMC6607015.
Where a name gives a salt, the structure may show the parent alone.

Tests used:
Details in all cases: compound concentration in added solution (µM; 5 µl added to 20 µl cells): 10; 18 h
A431 [1] = experiment: LBPA endosome anti-LBPA integrated intensity (sum per cell), Z-score; higher = more LBPA staining
Procedure, shortened: (§1)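 HeLa MZ or A431 cells were plated at 3,500 per well in 20 µl over 5 µl of 10 µM compound solution in duplicate 384-well imaging plates and fixed in 4% PFA after 18 h. Staining used the 6C4 anti-LBPA antibody, filipin, propidium iodide and CellTracker green, with four 20× images captured per well. MetaXpress segmentation measured integrated LBPA or filipin intensity per cell, across the whole cell or inside LBPA endosomes, and AcuityXpress normalised these into Z-scores.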

HeLa MZ [2] = experiment: as above
Procedure, shortened: as §1

A431 [3] = experiment: whole-cell filipin (free cholesterol) integrated intensity, Z-score; higher = more cholesterol staining
Procedure, shortened: as §1

HeLa MZ [4] = experiment: as above
Procedure, shortened: as §1

A431 [5] = experiment: filipin (cholesterol) integrated intensity within LBPA endosomes, Z-score; higher = more cholesterol in LBPA endosomes
Procedure, shortened: as §1

HeLa MZ [6] = experiment: as above
Procedure, shortened: as §1

SMILES | LBPA endosome anti-LBPA integrated intensity (z-score) (A431 [1]) | LBPA endosome anti-LBPA integrated intensity (z-score) (HeLa MZ [2]) | whole-cell filipin (z-score) (A431 [3]) | whole-cell filipin (z-score) (HeLa MZ [4]) | filipin (z-score) (A431 [5]) | filipin (z-score) (HeLa MZ [6])
CC(C)(C)NC[C@H](O)COc1nsnc1N1CCOCC1 [Timolol maleate salt] | -0.399 | -0.336 | -0.605 | -0.359 | -0.435 | -0.395
COC(=O)C1=C(C)NC(C)=C(C(=O)OCC(C)C)C1c1ccccc1[N+](=O)[O-] (stereo unspecified) [Nisoldipine] | 0.222 | 1.99 | 0.622 | 0.224 | -0.263 | -0.481
COc1cc2ncnc(Nc3ccc(F)c(Cl)c3)c2cc1OCCCN1CCOCC1 [Gefitinib] | 3.94 | 2.43 | 0.816 | 0.788 | 2.49 | 2.83
N=C(N)N/N=C/c1c(Cl)cccc1Cl [Guanabenz acetate] | 2.17 | 0.543 | 1.23 | -0.116 | 1.62 | 0.458
C#C[C@]1(O)CC[C@H]2[C@@H]3CCC4=CCCC[C@@H]4[C@H]3CC[C@@]21C [Lynestrenol] | -0.602 | -1.13 | -1.14 | -0.677 | -0.563 | -0.697
CCC(C)(C)C(=O)O[C@H]1C[C@@H](C)C=C2C=C[C@H](C)[C@H](CC[C@@H]3C[C@@H](O)CC(=O)O3)[C@H]21 [Simvastatin] | -0.965 | -1.54 | -0.982 | -0.319 | -0.637 | 0.381
CC[C@H]1OC(=O)C[C@@H](O)[C@H](C)[C@@H](O[C@@H]2O[C@H](C)[C@@H](O[C@H]3C[C@@](C)(O)[C@@H](O)[C@H](C)O3)[C@H](N(C)C)[C@H]2O)[C@@H](CC=O)C[C@@H](C)C(=O)/C=C/C(C)=C/[C@@H]1CO[C@@H]1O[C@H](C)[C@@H](O)[C@@H](OC)[C@H]1OC [Tylosin] | -0.392 | 0.456 | -0.334 | -0.339 | -0.399 | -0.321
Cc1ccc2c(c1)c1c3n2CCNC3CCC1 (stereo unspecified) [Pirlindole mesylate] | 0.0753 | 0.024 | 0.654 | 0.474 | 0.437 | 0.263
O=C(O)CCCC[C@@H]1SC[C@@H]2NC(=O)N[C@@H]21 [Biotin] | -0.478 | -0.782 | -0.69 | -0.491 | -0.471 | -0.52
O=C(O)/C=C/c1ccc(Cn2ccnc2)cc1 [Ozagrel hydrochloride] | -0.373 | 0.0325 | 0.164 | 0.704 | -0.284 | -0.0855
CC(=O)N(CC(O)CN(C(C)=O)c1c(I)c(C(=O)NCC(O)CO)c(I)c(C(=O)NCC(O)CO)c1I)c1c(I)c(C(=O)NCC(O)CO)c(I)c(C(=O)NCC(O)CO)c1I (stereo unspecified) [Iodixanol] | -0.538 | -0.533 | -0.268 | -0.245 | -0.464 | -0.482
CCn1cc(C(=O)O)c(=O)c2cc(F)c(N3CCNC(C)C3)c(F)c21 (stereo unspecified) [Lomefloxacin hydrochloride] | -0.676 | -1.53 | -1.2 | -0.837 | -0.597 | -0.65
C[C@]12CCC(=O)C=C1CC[C@@H]1[C@@H]2C(=O)C[C@@]2(C)[C@H]1CC[C@]2(O)C(=O)CO [Cortisone] | -0.412 | 0.126 | -0.734 | -0.61 | -0.464 | -0.486
CNC(=O)c1c(I)c(C(=O)NCC(=O)Nc2c(I)c(C(=O)O)c(I)c(C(=O)NCCO)c2I)c(I)c(N(C)C(C)=O)c1I [Ioxaglic acid] | -0.421 | -0.394 | -0.282 | -0.455 | -0.384 | -0.571
CCCNC(C)C(=O)Nc1c(C)csc1C(=O)OC (stereo unspecified) [Articaine hydrochloride] | -0.511 | -1.09 | -0.0579 | -0.354 | -0.492 | -0.461
NCc1ccc(S(N)(=O)=O)cc1 [Mafenide hydrochloride] | -0.472 | -0.546 | -0.682 | -0.536 | -0.471 | -0.44
CC(C)(O/N=C(\C(=O)N[C@@H]1C(=O)N2C(C(=O)[O-])=C(C[n+]3ccccc3)CS[C@H]12)c1csc(N)n1)C(=O)O [Ceftazidime pentahydrate] | -0.536 | -0.783 | -0.451 | -0.099 | -0.531 | -0.437
NNc1nncc2ccccc12 [Hydralazine hydrochloride] | -0.438 | -1.11 | -0.55 | -0.572 | -0.474 | -0.461
CCOC(=O)[N-]c1c[n+](N2CCOCC2)no1 [Molsidomine] | -0.56 | 0.0751 | -0.59 | -0.136 | -0.558 | -0.532
CC(=O)OCC(=O)[C@@]1(O)CC[C@H]2[C@@H]3CCC4=CC(=O)CC[C@]4(C)[C@@]3(F)[C@@H](O)C[C@@]21C [Fludrocortisone acetate] | -0.127 | -0.216 | -0.382 | -0.957 | -0.321 | -0.564
COc1cc(NC(C)CCCN)c2ncccc2c1 (stereo unspecified) [Primaquine diphosphate] | -0.0886 | 0.528 | -0.291 | -0.377 | -0.187 | 0.116
Cc1c(NC(C)C)c(=O)n(-c2ccccc2)n1C [Isopyrin hydrochloride] | -0.574 | -1.29 | -0.495 | -0.424 | -0.515 | -0.531
CCN1CCCC1CNC(=O)c1cc(S(N)(=O)=O)ccc1OC (stereo unspecified) [Sulpiride] | -0.472 | -0.315 | -0.817 | -0.434 | -0.518 | -0.501

SMILES | LBPA endosome anti-LBPA integrated intensity (z-score) (A431 [1]) | LBPA endosome anti-LBPA integrated intensity (z-score) (HeLa MZ [2]) | whole-cell filipin (z-score) (A431 [3]) | whole-cell filipin (z-score) (HeLa MZ [4]) | filipin (z-score) (A431 [5]) | filipin (z-score) (HeLa MZ [6])
Cc1cccc(C)c1NC(=O)CN1CCN(CCCC(c2ccc(F)cc2)c2ccc(F)cc2)CC1 [Lidoflazine] | 3.2 | 1.66 | 1.3 | 0.566 | 2.57 | 2.52
CN[C@@H]1[C@@H](O)[C@@H](O[C@@H]2[C@@H](O)[C@H](O[C@H]3OC(CN)=CC[C@H]3N)[C@@H](N)C[C@H]2N)OC[C@]1(C)O [Sisomicin sulfate] | -0.541 | -0.481 | -0.622 | -0.546 | -0.517 | -0.45
COc1ccc(C(=O)NCc2ccc(OCCN(C)C)cc2)cc1OC [Itopride] | -0.646 | -0.657 | -0.844 | -0.665 | -0.581 | -0.36
Oc1c(Cl)cc(Cl)c2cccnc12 [Chloroxine] | -0.792 | -1.58 | -0.709 | -1.27 | -0.75 | -0.803
C[C@H](CCC(=O)O)[C@H]1CC[C@H]2[C@@H]3[C@@H](O)C[C@@H]4C[C@H](O)CC[C@]4(C)[C@H]3CC[C@]12C [Urosiol] | -0.47 | -1.19 | -0.529 | -0.329 | -0.433 | -0.53
CN1CCCN(C(c2ccccc2)c2ccc(Cl)cc2)CC1 (stereo unspecified) [Homochlorcyclizine dihydrochloride] | 2.75 | 1.74 | 0.946 | -0.527 | 2.1 | 1.46
Cc1noc(NS(=O)(=O)c2ccc(N)cc2)c1C [Sulfisoxazole] | -0.641 | -0.742 | -0.79 | -0.499 | -0.574 | -0.486
CCOC(=O)[C@H](CCc1ccccc1)N[C@@H](C)C(=O)N1Cc2ccccc2C[C@H]1C(=O)O [Quinapril HCl] | -0.508 | -0.151 | -0.267 | -0.543 | -0.453 | -0.577
CCCCc1oc2ccccc2c1C(=O)c1cc(I)c(OCCN(CC)CC)c(I)c1 [Amiodarone hydrochloride] | 1.78 | 0.0569 | 0.251 | 0.182 | 2.45 | 1.95
CCCOc1ccccc1-c1nc2[nH]nnc2c(=O)[nH]1 [Zaprinast] | -0.577 | -0.755 | -0.471 | 0.00218 | -0.519 | -0.401
CCCc1cc(C(N)=S)ccn1 [Prothionamide] | -0.257 | 0.224 | 0.0431 | -0.0396 | -0.301 | -0.377
CN(C)CCCN1c2ccccc2Sc2ccc(C(F)(F)F)cc21 [Triflupromazine hydrochloride] | 3.06 | 1.61 | 0.711 | 0.675 | 2.23 | 2.87
Cn1ccnc1S [Methimazole] | -0.549 | -0.811 | -0.397 | -0.237 | -0.496 | -0.58
COc1ccc([C@@H]2Sc3ccccc3N(CCN(C)C)C(=O)[C@@H]2OC(C)=O)cc1 [Diltiazem hydrochloride] | -0.508 | 0.314 | -0.778 | -0.456 | -0.362 | -0.144
C[N+](C)(CCOc1ccccc1)Cc1ccccc1.O=C([O-])c1cc2ccccc2cc1O [Bephenium hydroxynaphthoate] | -0.418 | 0.146 | -0.383 | -0.145 | -0.456 | -0.371
CCCCNc1c(C(=O)OCC)c(C)nc2c1cnn2CC [Tracazolate hydrochloride] | 0.273 | 1.37 | 0.113 | 1.2 | 0.00245 | 0.287
CN(C)CCC=C1c2ccccc2CCc2ccccc21 [Amitryptiline hydrochloride] | 2.23 | 1.04 | 1.41 | 0.0305 | 2.47 | 1.81
CC(CCc1ccccc1)NCC(O)c1ccc(O)c(C(N)=O)c1 (stereo unspecified) [Labetalol hydrochloride] | 0.794 | 1.06 | 1 | -0.0368 | 0.489 | 0.328
CCCCC[C@H](O)/C=C/[C@@H]1[C@@H](C/C=C\CCCC(=O)O)[C@@H](O)C[C@H]1O [Dinoprost trometamol] | -0.294 | -0.303 | -0.632 | -0.582 | -0.462 | -0.236
Nc1nc(NC2CC2)c2ncn([C@H]3C=C[C@@H](CO)C3)c2n1 [Abacavir Sulfate] | -0.557 | -0.156 | -0.517 | -0.596 | -0.478 | -0.612
CO/N=C(\C(=O)N[C@@H]1C(=O)N2C(C(=O)O)=C(C[N+]3(C)CCCC3)CS[C@H]12)c1csc(N)n1 [Cefepime hydrochloride] | -0.483 | -1.02 | -0.176 | -0.327 | -0.47 | -0.504
CO[C@H]1/C=C/O[C@@]2(C)Oc3c(C)c(O)c4c(O)c(c5c(nc6cc(C)ccn65)c4c3C2=O)NC(=O)/C(C)=C\C=C\[C@H](C)[C@H](O)[C@@H](C)[C@@H](O)[C@@H](C)[C@H](OC(C)=O)[C@@H]1C [Rifaximin] | -0.465 | -0.154 | 0.151 | 0.344 | -0.307 | -0.143
CC[N+](CC)(CC)CCOc1cccc(OCC[N+](CC)(CC)CC)c1OCC[N+](CC)(CC)CC [Gallamine triethiodide] | -0.558 | -0.807 | -0.891 | -0.384 | -0.526 | -0.576
